# Measurements from PubChem BioAssay (NCI).
# The panel holds about 83,000 compounds, 20% with a hit somewhere; the sample as a whole holds those more often.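 Note: values are percent growth. 100 is the growth of untreated cells, values between 100 and 0 indicate rising inhibition; between -100 and 0 indicates cell death.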 Active and inactive are the calls of the source. Rule for the calls: active = growth percent below 10; inactive = the rest.
# Tested on: MDA-MB-468 breast
# Assay: NCI-60 one-dose screen, 48 h (100 = growth as untreated, 0 = no growth, -100 = all killed)
# Settings: 10 µM unless noted
row,Compound,growth
1,Oc1ccc([S+](c2ccc(O)cc2)c2ccc(O)cc2)cc1,98% (inactive)
2,Oc1cccc(CCc2ccc(Oc3cc(CCc4cccc(O)c4)cc(O)c3O)cc2)c1,82.5% (inactive)
3,Clc1cc(Cl)c(OCC#CI)cc1Cl,-26% (active)
4,COc1ccc(/C=N/NC(=O)c2cn(C3CC3)c3c(OC)c(N4CC5CCCNC5C4)c(F)cc3c2=O)cc1 (stereo not given),89.4% (inactive)
5,COc1ccc2c(c1)sc1nc(-c3ccccc3)c(-c3cccnc3)n12,90.1% (inactive)
6,NC(=O)c1c(NC(=S)Nc2ccc(OC(F)(F)F)cc2)sc2c1CCC1(C2)OCCO1,94.7% (inactive)
7,CN1CCN(CC#CCOC(=O)CNC(=O)[C@]23CCC(C)(C)C[C@H]2C2=CC[C@@H]4[C@@]5(C)CC[C@H](O)C(C)(C)[C@@H]5CC[C@@]4(C)[C@]2(C)CC3)CC1,97.5% (inactive)
8,c1ccc2cc(Cn3cc(CSc4nc5ccccc5s4)nn3)ccc2c1,106% (inactive)
9,CC(C)CC1NC(=O)C(CCCN)NC(=O)C(C(C)C)NC(=O)C2CCCN2C(=O)C(Cc2ccccc2)NC(=O)C(CC(C)C)NC(=O)C(CCCN)NC(=O)C(C(C)C)NC(=O)C2CCCN2C(=O)C(Cc2ccccc2)NC1=O (stereo not given),-78.1% (active)
10,O=C(NNc1nc2cc(F)c(F)cc2n2cccc12)c1ccncn1,-25.6% (active)
11,CN1CCN(CCCN2c3ccccc3Sc3ccc(C(F)(F)F)cc32)CC1,-2.21% (active)
12,Cc1ccc(-c2nc(C#N)c(S(=O)(=O)n3nc(C)cc3N)o2)cc1,57.7% (inactive)
13,O=c1cc(C(F)(F)F)c2cc(-c3cc4ccccc4c(=O)o3)c(O)cc2o1,61.4% (inactive)
14,CCNNC(=O)[C@@H]1[C@H](c2cc(OC)c(OC)c(OC)c2)c2cc3c(cc2[C@H](O)[C@H]1CO)OCO3,7.05% (active)
15,C=C(CNCCO)[C@@H]1CC[C@]2(CO)CC[C@]3(C)[C@H](CC[C@@H]4[C@@]5(C)CCC(N)C(C)(C)[C@@H]5CC[C@]43C)[C@@H]12 (stereo not given in full),-40.9% (active)
16,CN1C(=O)C2(Nc3cc(Cl)ccc3S2)c2cc(Cl)ccc21 (stereo not given),106% (inactive)
17,N#Cc1ccc(N2Cc3cc(Cl)ccc3OC3=C2C(=O)N(Cc2ccccc2)C3=O)cc1,-64.2% (active)
18,Fc1ccc(-c2cn3c(nc4ccccc43)c(-c3ccccc3)n2)cc1,82.8% (inactive)
19,OC(CN1CCCC2CCCCC21)c1cc2ccccc2c2ccccc12 (stereo not given),-24.4% (active)
20,CC/C=C\C/C=C\C[C@H]1C/C=C2/C(=O)C=C[C@@H]2C/C=C\CCC(=O)O1,-8.25% (active)

row,Compound,growth
1,O=C1C(Cl)=C(Oc2ccccc2)C(=O)c2ccccc21,13% (inactive)
2,CCOC(=O)N/N=C/c1ccc(OC)c(OC)c1,97.6% (inactive)
3,COC(=O)/C=C1/CCCCC1(C)C(=O)OC (stereo not given),103% (inactive)
4,Oc1ccc(CSc2nnc(-c3ccncc3)o2)c2cccnc12,11.9% (inactive)
5,C=CCn1c2ccccc2c2c3c(c4c5ccccc5n(CC=C)c4c21)C(=O)N(O)C3=O,24% (inactive)
6,O=C1OCc2cccc3cccc1c23,104% (inactive)
7,C#CC(=O)N(c1ccc(OC)cc1OC)C(C(=O)NCC(=O)OCC)c1cccs1 (stereo not given),20.2% (inactive)
8,CC1(C)CCc2cc(-c3ccn(S(=O)(=O)c4ccc(Cl)cc4)n3)ccc2O1,48.9% (inactive)
9,COc1ccc(C(=O)CSc2nnc(-c3cc(-c4ccccc4)nc4ccccc34)o2)cc1,104% (inactive)
10,COc1cc(NC(=O)c2cc(OC)c3ccn(C)c3c2)cc2c1C[C@]1(C)CC[C@@H](O)C(C)(C)[C@H]1O2,69.6% (inactive)
11,CCNC(=O)Oc1ccc(/C(=C(/C)Cc2ccc(OC)cc2)c2ccc(OCCN3CCCCCC3)cc2)cc1,51.8% (inactive)
12,CCOC(=O)C(=Cc1ccc(-c2ccccc2)cc1)C(=O)OCC,53% (inactive)
13,CC(C)Nc1cc(-c2c[nH]c(C(=O)N[C@H](CO)c3cccc(Cl)c3)c2)c(Cl)cn1,43.6% (inactive)
14,O=c1oc2ccc3ccccc3c2cc1-c1ccnc2[nH]c(=S)[nH]c(=O)c12,97.1% (inactive)
15,COc1cc(/C=N/Nc2ncnc3c2c(C)nn3-c2ccc(F)cc2)ccc1O,92% (inactive)
16,COc1cccc(-c2nnc(COc3ccc(-c4nc5ccccc5[nH]4)cc3OC)o2)c1,84.6% (inactive)
17,CN1CCN(Cc2ccc(NC(=O)c3cncc(C#Cc4cnc(N)c5ccncc45)c3)cc2C(F)(F)F)CC1,35.5% (inactive)
18,CCc1ccc(CCC(=O)Nc2ncc(Cc3cc(Cl)ccc3Cl)s2)o1,-23% (active)
19,COC1OC(COS(=O)OC)C(O)C(O)C1OS(=O)OC (stereo not given),96.4% (inactive)
20,Cc1ccc(Cn2cc(COc3ccc4c5ccnc(C)c5n(CCCc5ccccc5)c4c3)nn2)cc1,99% (inactive)
